Results filed as inconclusive are left out. Activity calls are given as the source filed them. Unless noted, the call rests on the fitted dose curve; in most records, active means well fitted curve in the direction sought with a large enough effect in the repeat runs; inconclusive means weak or mixed curves; inactive means no such curve, though single readings can be large; an effect the other way counts as inactive or inconclusive. Positions of bridges follow the written chain, without caps; N, C: chain ends. Non-standard residues stand in square brackets, D forms with d. Residues, ends and D or L forms follow the SMILES beside them. *: point of attachment. X2 = CC[C@H](C)CCCCC(=O)*; Dab = NCC[C@H](N)C(=O)O
Columns and labels:
[1] = qHTS assay to identify aromatase inhibitors - cell viability counter screen (AID 743084);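 further: cells stimulated with testosterone during compound exposure; nearly all actives have a fitted effect of over 55% in size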; further: potency means the concentration at half of the fitted maximal effect
[2] = molecular target: Aryl hydrocarbon receptor (Homo sapiens) (UniProt P35869); assay: qHTS assay to identify small molecule that activate the aryl hydrocarbon receptor (AhR) signaling pathway (AID 743085); further: nearly all actives have a fitted effect of over 15% in size; further: potency means the concentration at half of the fitted maximal effect;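 on activation: HG2L7.5c1 human HepG2 liver cells with stably integrated DRE-driven firefly reporter; series mostly up to about 70 µM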
Sequence of Aryl hydrocarbon receptor (Homo sapiens) (P35869 whole entry, looked up): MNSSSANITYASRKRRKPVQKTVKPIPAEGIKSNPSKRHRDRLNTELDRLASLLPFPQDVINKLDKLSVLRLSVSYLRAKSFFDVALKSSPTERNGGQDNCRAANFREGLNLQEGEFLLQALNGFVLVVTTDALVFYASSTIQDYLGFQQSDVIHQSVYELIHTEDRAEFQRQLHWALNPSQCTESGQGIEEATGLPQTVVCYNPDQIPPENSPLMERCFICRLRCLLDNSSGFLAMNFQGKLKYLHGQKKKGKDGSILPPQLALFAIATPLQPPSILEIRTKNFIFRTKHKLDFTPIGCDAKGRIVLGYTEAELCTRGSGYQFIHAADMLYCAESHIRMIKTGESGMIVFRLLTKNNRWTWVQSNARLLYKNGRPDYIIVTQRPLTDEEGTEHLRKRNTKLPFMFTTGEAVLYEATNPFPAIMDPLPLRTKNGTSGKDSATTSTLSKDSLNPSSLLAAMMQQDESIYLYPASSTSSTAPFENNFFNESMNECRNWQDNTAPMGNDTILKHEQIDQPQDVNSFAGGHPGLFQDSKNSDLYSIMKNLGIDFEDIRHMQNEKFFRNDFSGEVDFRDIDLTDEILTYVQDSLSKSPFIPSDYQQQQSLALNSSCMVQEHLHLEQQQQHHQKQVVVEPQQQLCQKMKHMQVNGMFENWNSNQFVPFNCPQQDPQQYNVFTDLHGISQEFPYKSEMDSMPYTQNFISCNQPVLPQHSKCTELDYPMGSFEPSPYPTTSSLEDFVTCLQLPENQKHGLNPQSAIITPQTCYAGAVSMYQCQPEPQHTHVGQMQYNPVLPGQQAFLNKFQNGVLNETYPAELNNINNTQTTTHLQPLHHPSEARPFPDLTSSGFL
Procedure, shortened: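 HepG2 cells stably carrying a 20-DRE firefly luciferase reporter (HG2L7.5c1) treated with compound for 24 hr at 37C. Luciferase read by ONE-Glo luminescence, with CellTiter-Fluor viability read first.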

[3] = qHTS assay to identify small molecule that activate the aryl hydrocarbon receptor (AhR) signaling pathway - cell viability counter screen (AID 743086); further: nearly all actives have a fitted effect of over 45% in size; further: potency means the concentration at half of the fitted maximal effect
Procedure, shortened: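 HepG2-AhR-luc (HG2L7.5c1) cells, 4000/well, treated 24 h at 37 C with compound; viability measured as CellTiter-Fluor fluorescence after 30 min in the same wells as the luciferase read.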

[4] = molecular target: Peroxisome proliferator-activated receptor gamma (Homo sapiens) (UniProt P37231); assay: qHTS assay to identify small molecule agonists of the peroxisome proliferator-activated receptor gamma (PPARg) signaling pathway (AID 743094; active means well fitted activation curve with a large enough effect in the signal ratio in the repeat runs, not every such curve was filed as active; the % refers to the signal ratio)
Sequence of Peroxisome proliferator-activated receptor gamma (Homo sapiens) (P37231 whole entry, looked up): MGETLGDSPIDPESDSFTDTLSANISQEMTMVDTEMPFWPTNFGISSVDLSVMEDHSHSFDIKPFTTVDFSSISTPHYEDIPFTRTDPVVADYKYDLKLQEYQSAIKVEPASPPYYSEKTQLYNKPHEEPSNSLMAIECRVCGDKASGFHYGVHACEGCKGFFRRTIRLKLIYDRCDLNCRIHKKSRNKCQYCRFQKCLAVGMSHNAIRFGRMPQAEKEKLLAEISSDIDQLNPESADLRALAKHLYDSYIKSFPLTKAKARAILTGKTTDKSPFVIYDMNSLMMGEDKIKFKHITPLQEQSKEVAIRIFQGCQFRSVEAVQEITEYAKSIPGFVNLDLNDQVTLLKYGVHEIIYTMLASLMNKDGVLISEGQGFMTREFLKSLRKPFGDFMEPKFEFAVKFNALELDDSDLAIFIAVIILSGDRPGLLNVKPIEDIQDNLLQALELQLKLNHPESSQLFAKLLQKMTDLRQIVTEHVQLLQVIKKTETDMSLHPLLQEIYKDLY
Procedure, shortened: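 Following 5 h plating at 37C, PPARg-bla HEK293H cells receive compound or DMSO for 17 h; fluorescence intensity is recorded after LiveBLAzer B/G loading for 1 h at room temperature.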

[5] = qHTS assay to identify small molecule phospholipidosis (PLD) inducers (AID 1259344; active means well fitted curve in the direction sought with a large enough effect; an effect the other way counts as inactive or inconclusive)
Procedure, shortened: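 HepG2 cells, 900/well, treated with compound plus LipidTOX Red for 24 h at 37 C; amiodarone positive and DMSO negative controls. Fixed with paraformaldehyde/Hoechst, then high-content imaging scored LipidTOX pit count and integrated intensity per well and per cell.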

[6] = molecular target: Nuclear receptor subfamily 1 group I member 2 (Rattus norvegicus) (UniProt Q9R1A7); assay: Rat pregnane X receptor (rPXR) activation by small molecules, qHTS assay (AID 1346983); details: rPXR luciferase reporter cells, One-Glo luminescence, 24 h; max activation: stronger effect = higher value; further: nearly all actives have a fitted effect of over 20% in size
Sequence of Nuclear receptor subfamily 1 group I member 2 (Rattus norvegicus) (Q9R1A7 whole entry, looked up): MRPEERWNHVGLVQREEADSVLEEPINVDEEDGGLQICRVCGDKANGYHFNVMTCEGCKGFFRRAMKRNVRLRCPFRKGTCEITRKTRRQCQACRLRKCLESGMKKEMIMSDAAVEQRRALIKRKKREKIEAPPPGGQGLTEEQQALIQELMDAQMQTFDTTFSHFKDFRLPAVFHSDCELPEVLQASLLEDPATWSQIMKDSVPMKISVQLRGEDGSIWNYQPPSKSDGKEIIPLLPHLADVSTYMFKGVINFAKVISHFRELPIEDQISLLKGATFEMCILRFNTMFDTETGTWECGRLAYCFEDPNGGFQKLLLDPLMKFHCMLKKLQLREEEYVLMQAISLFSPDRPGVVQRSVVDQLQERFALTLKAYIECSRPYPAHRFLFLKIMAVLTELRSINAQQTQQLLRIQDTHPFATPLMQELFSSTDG
Procedure, shortened: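 Cell-based rPXR activation assay: rPXR cells, 2,000 per well, rested 5hr at 37 C, then exposed to compounds in DMSO for 24 hr at 37 C. Luciferase activity read by One-Glo luminescence after 30 min at room temperature.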

[7] = molecular target: Nuclear receptor subfamily 1 group I member 2 (Homo sapiens) (UniProt O75469); assay: CYP3A4 induction through human pregnane X receptor (PXR) by small molecules, qHTS assay (AID 1346984); further: nearly all actives have a fitted effect of over 40% in size; further: potency means the concentration at half of the fitted maximal effect
Procedure, shortened: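 qHTS, concentration-response format: HepG2 DPX-2 line, PXR/CYP3A4-luc. Exposure 24 h, 37C. Substrate Luciferin-IPA 3uM final, 3 h. Detection One-Glo, 30 min RT.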

[8] = molecular target: Nuclear receptor subfamily 1 group I member 2 (Homo sapiens) (UniProt O75469); assay: Human pregnane X receptor (PXR) activation by small molecules, qHTS assay (AID 1346985); further: nearly all actives have a fitted effect of over 40% in size; further: potency means the concentration at half of the fitted maximal effect
Procedure, shortened: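 DPX-2 cells (HepG2 co-transfected with a PXR response element and a CYP3A4-promoter luciferase construct) were seeded at 2,000 per well, rested 5 hr at 37C, then exposed to DMSO-dissolved compounds for 24 hr. Activation was read as luciferase luminescence.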
On the % scale 0 is the no-effect control and ±100 the full control effect.

NC[C@@H]1O[C@H](O[C@H]2[C@@H](O)[C@H](O[C@@H]3[C@@H](O)[C@H](N)C[C@H](N)[C@H]3O[C@H]3O[C@H](CO)[C@@H](O)[C@H](O)[C@H]3N)O[C@@H]2CO)[C@H](N)[C@@H](O)[C@@H]1O
inactive: Potency [1] | Potency [2] | Potency [3] | Potency [4] | Potency [5]

COc1cc(C[C@@H]2NCCc3cc(O)c(O)cc32)cc(OC)c1OC
inactive: Potency [1] | Potency [3] | Potency [4] | Potency [5]

Clc1ccc(COC(Cn2ccnc2)c2ccc(Cl)cc2Cl)c(Cl)c1 (stereo not given)
inactive: Potency [1] | Potency [3] | Potency [5]

Nc1c(Br)cc(Br)cc1CNC1CCC(O)CC1 (stereo not given)
inactive: Potency [1] | Potency [2] | Potency [3] | Potency [4] | Potency [5]

NC[C@@H]1O[C@H](O[C@H]2[C@@H](O)[C@H](O[C@@H]3[C@@H](O)[C@H](N)C[C@H](N)[C@H]3O[C@H]3O[C@H](CN)[C@@H](O)[C@H](O)[C@H]3N)O[C@@H]2CO)[C@H](N)[C@@H](O)[C@@H]1O
inactive: Potency [1] | Potency [2] | Potency [4] | Potency [5]

CCCCCCCCCCCCCCCC(=O)OC[C@@H](NC(=O)C(Cl)Cl)[C@H](O)c1ccc([N+](=O)[O-])cc1
inactive: Potency [1] | Potency [2] | Potency [4] | Potency [5]

CCC(=O)Oc1ccc2c(c1)CC[C@@H]1[C@@H]2CC[C@]2(C)[C@@H](OC(=O)CC)CC[C@@H]12
inactive: Potency [1] | Potency [2] | Potency [4] | Potency [5]

C[C@H](CSC(=O)c1ccccc1)C(=O)N1C[C@@H](Sc2ccccc2)C[C@H]1C(=O)O
inactive: Potency [1] | Potency [2] | Potency [3] | Potency [4] | Potency [5]

CC(=O)O[C@H]1CC[C@@]2(C)C(=CC[C@H]3[C@@H]4CC[C@H](C(C)=O)[C@@]4(C)CC[C@@H]32)C1
inactive: Potency [1] | Potency [2] | Potency [3] | Potency [4] | PLD induction [5] 6.8% [at 7.66 µM]

CCC(C)(C)OC(=O)N[C@@H](Cc1c[nH]c2ccccc12)C(=O)N[C@@H](CCSC)C(=O)N[C@@H](CC(=O)O)C(=O)N[C@@H](Cc1ccccc1)C(N)=O
inactive: Potency [1] | Potency [2] | Potency [4] | Potency [5]

CC[C@H](C)CCCCC(=O)N[C@@H](CCN)C(=O)N[C@H](C(=O)N[C@@H](CCN)C(=O)N[C@H]1CCNC(=O)[C@H]([C@@H](C)O)NC(=O)[C@H](CCN)NC(=O)[C@H](CCN)NC(=O)[C@H](CC(C)C)NC(=O)[C@@H](CC(C)C)NC(=O)[C@H](CCN)NC1=O)[C@@H](C)O (X2-[Dab]T[Dab][Dab][Dab][dL]L[Dab][Dab]T; lactam 4-C)
inactive: Potency [1] | Potency [2] | Potency [4] | Potency [5]

O=C(O)c1cc2ccccc2c(Cc2c(O)c(C(=O)O)cc3ccccc23)c1O
inactive: Potency [1] | Potency [3] | Potency [4] | Potency [5]

Nc1ncnc(Nc2ccc(Cl)cc2)n1
inactive: Potency [1] | Potency [4] | Potency [5]
active: Potency [2] 11.9 µM

CC1(C)S[C@@H]2[C@H](NC(=O)Cc3ccccc3)C(=O)N2[C@H]1C(=O)O
inactive: Potency [1] | Potency [2] | Potency [3] | Potency [4] | Potency [5]

COc1cc(Br)c(C[N+]2(CCOCCC3CCC4CC3C4(C)C)CCOCC2)cc1OC (stereo not given)
inactive: Potency [1] | Potency [2] | Potency [4] | Potency [5]

C[C@H]1C[C@@H]2[C@H]([C@@H](O)C[C@@]3(C)[C@H]2CC[C@]3(O)C(=O)COC(=O)CCC(=O)O)[C@@]2(C)C=CC(=O)C=C12
inactive: Potency [1] | Potency [2] | Potency [4] | PLD induction [5] 0.704% [at 7.66 µM]

C[C@@H]1C[C@H]2C3C[C@H](F)C4=CC(=O)C=CC4(C)[C@@]3(F)[C@@H](O)CC2(C)[C@@]1(O)C(=O)COC(=O)C(C)(C)C (stereo not given in full)
inactive: Potency [1] | Potency [3] | Potency [4] | Potency [5]

CCN(CC)CCOC(=O)c1ccc(N)cc1Cl
inactive: Potency [1] | Potency [3] | Potency [4] | Potency [5]

N[C@@H](C(=O)N[C@@H]1C(=O)N2C(C(=O)O)=C(Cl)CC[C@H]12)c1ccccc1
inactive: Potency [1] | Potency [2] | Potency [4] | Potency [5]

Cc1onc(-c2ccccc2)c1C(=O)N[C@@H]1C(=O)N2[C@@H]1SC(C)(C)[C@@H]2C(=O)O
inactive: Potency [1] | Potency [2] | Potency [3] | Potency [4] | PLD induction [5] -3.09% [at 7.66 µM]

OC(CN1CCCCC1)c1cc(-c2ccccc2)on1 (stereo not given)
inactive: Potency [1] | Potency [3] | Potency [4] | Potency [5]

CCCCCCCCCCCCCCCC(=O)O[C@@H]1[C@@H](O)[C@@H](O)[C@@H]([C@H](NC(=O)[C@@H]2C[C@@H](CCC)CN2C)[C@H](C)Cl)O[C@@H]1SC
inactive: Potency [1] | Potency [2] | Potency [3] | Potency [4] | Potency [5]

CC(=O)OCC(=O)[C@@]1(O)[C@H](C)C[C@H]2[C@@H]3C[C@H](F)C4=CC(=O)C=C[C@]4(C)[C@H]3[C@@H](O)C[C@@]21C
inactive: Potency [1] | Potency [3] | Potency [4] | Potency [5]

CC(=O)Oc1c(C)cc(OCC(O)CNC(C)C)c(C)c1C (stereo not given)
inactive: Potency [1] | Potency [2] | Potency [3] | Potency [4] | max activation [6] -4.59% | Potency [7] | Potency [8]

C[C@H]1C[C@H]2[C@@H]3CCC4=CC(=O)C=C[C@]4(C)[C@@]3(F)[C@@H](O)C[C@]2(C)[C@@]1(O)C(=O)CCl
active: Potency [2] 6.68 µM
inactive: Potency [5]

CCC(=O)c1ccc2c(c1)N(CCCN1CCN(CCO)CC1)c1ccccc1S2
active: Potency [7] 14.1 µM | Potency [8] 25.1 µM
inactive: Potency [1] | max activation [6] -17.5%

COc1cc(C)c(/C=C/C(C)=C/C=C/C(C)=C/C(=O)O)c(C)c1C
inactive: Potency [1] | Potency [2] | Potency [3] | max activation [6] -4.44% | Potency [7] | Potency [8]

CCNC(=O)[C@@H]1CCCN1C(=O)[C@H](CCCN=C(N)N)NC(=O)[C@H](CC(C)C)NC(=O)[C@@H](Cc1c[nH]c2ccccc12)NC(=O)[C@H](Cc1ccc(O)cc1)NC(=O)[C@H](CO)NC(=O)[C@H](Cc1c[nH]c2ccccc12)NC(=O)[C@H](Cc1cnc[nH]1)NC(=O)[C@@H]1CCC(=O)N1
inactive: Potency [2] | max activation [6] -27.8% | Potency [7] | Potency [8]
active: Potency [1] 29.8 µM | Potency [3] 7.5 µM

CC1(S(=O)(=O)O)CC(=O)c2ccccc2C1=O (stereo not given)
inactive: Potency [5]
active: Potency [2] 10.6 µM

COc1ccc2c(c1)OC(C)(C)C(c1ccccc1)C2c1ccc(OCCN2CCCC2)cc1 (stereo not given)
inactive: Potency [1] | Potency [2] | max activation [6] -6.65% | Potency [7]
active: Potency [8] 15.8 µM

From PubChem BioAssay (Tox21)
